# In the supplement of paper PMC8975748:
# Where a name gives a salt, the structure may show the parent alone.
# Tested on: Saccharomyces cerevisiae BY4741 SeMeCo community
# Experiment: z-score of subpopulation abundance vs DMSO median, subpopulation auxotrophic for HL; higher = larger share of this subpopulation than in DMSO controls
# Conditions: 10 µM; 24 h; SM minimal medium; subpopulation (auxotrophy): HL
# Summary of the method: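 Scoring was based on each subpopulation's abundance, expressed as a z-score against the vehicle-well median. A Saccharomyces cerevisiae BY4741 community with four plasmids, each restoring one auxotrophy and encoding a distinct fluorescent protein, was pre-grown overnight to OD600 1.0, diluted to 0.3, and added at 70 µl to 384-well plates acoustically predosed with library drugs (10 µM final). It then grew 24 h in minimal SM medium before paraformaldehyde fixation and automated confocal microscopy, with single-auxotroph fluorescent strains setting thresholds and autofluorescence correction.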
row,Structure (SMILES),z-score of subpopulation abundance
1,O=C(Cn1cnnn1)N[C@@H]1C(=O)N2C(C(=O)O)=C(CSc3nncs3)CS[C@H]12 [Ceftezole],-0.41
2,O=C(NCCN1CCOCC1)c1ccc(Cl)cc1,-0.31
3,CN1CCN(CCCN2c3ccccc3Sc3ccc(C(F)(F)F)cc32)CC1 [Trifluoperazine 2HCl],-0.59
4,CCCCCCCCN=c1ccn(CCCCCCCCCCn2ccc(=NCCCCCCCC)cc2)cc1 [Octenidine Dihydrochloride],20
5,CC1(C)S[C@@H]2[C@H](NC(=O)Cc3ccccc3)C(=O)N2[C@H]1C(=O)O [Penicillin G Sodium],-0.32
6,CC(C)[C@H]1CC[C@H](C(=O)N[C@H](Cc2ccccc2)C(=O)O)CC1 [Nateglinide],-0.02
7,Nc1ccc(S(=O)(=O)NC(=O)c2ccccc2)cc1 [Sulfabenzamide],-0.91
8,COc1ccc(-c2nc3cc(C4=NNC(=O)CC4C)ccc3[nH]2)cc1 (configuration not stated) [Pimobendan],0.79
9,CC(C)N1CCN(c2ccc(OCC3COC(Cn4cncn4)(c4ccc(Cl)cc4Cl)O3)cc2)CC1 (configuration not stated) [Terconazole],-0.76
10,COc1ccc2c(c1)c(CC(=O)O)c(C)n2C(=O)c1ccc(Cl)cc1 [Indomethacin],-0.38
11,N[C@@H](CCC(=O)O)C(=O)O [(S)-Glutamic acid],-0.27
12,CC1(C)S[C@@H]2[C@H](NC(=O)Cc3ccccc3)C(=O)N2[C@H]1C(=O)O [Benzylpenicillin potassium],-0.23
13,NC(=O)c1cnccn1 [Pyrazinamide],-0.42
14,Cc1nnc(NS(=O)(=O)c2ccc(N)cc2)s1 [Sulfamethizole],-0.84
15,CCC[C@@H]1C[C@@H](C(=O)N[C@@H]([C@H]2O[C@H](SC)[C@H](OP(=O)(O)O)[C@@H](O)[C@H]2O)[C@H](C)Cl)N(C)C1 [Clindamycin Phosphate],-0.71
16,O=c1[nH]cnc2c1ncn2[C@@H]1O[C@H](CO)[C@@H](O)[C@H]1O [Isoprinosine],-0.64

row,Structure (SMILES),z-score of subpopulation abundance
1,C=C1c2cccc(O)c2C(O)=C2C(=O)[C@]3(O)C(O)=C(C(N)=O)C(=O)[C@@H](N(C)C)[C@@H]3[C@@H](O)[C@H]12 [Methacycline HCl],1.43
2,COC(=O)C1=C(C)NC(C)=C(C(=O)OC)C1c1ccccc1[N+](=O)[O-] [Nifedipine],-0.95
3,Nc1ccc(S(=O)(=O)c2ccc(N)cc2)cc1 [Dapson],0.32
4,NC(CO)(CO)CO [Trometamol],0
5,C[C@]1(COc2ccc(N3CCC(Oc4ccc(OC(F)(F)F)cc4)CC3)cc2)Cn2cc([N+](=O)[O-])nc2O1 [Delamanid],0.9
6,Nc1nc(=O)[nH]cc1F [Flucytosine],13.2
7,C[C@]12CC[C@@H]3c4ccc(OS(=O)(=O)O)cc4CC[C@H]3[C@@H]1CCC2=O [Estropipate],-0.81
8,COc1ccnc(C[S+]([O-])c2nc3cc(-n4cccc4)ccc3[nH]2)c1C (configuration not stated) [Ilaprazole sodium],6.22
9,CN1C[C@@H]2C[C@H]1CN2c1cc2c(cc1F)c(=O)c(C(=O)O)cn2C1CC1 [Danofloxacin Mesylate],-0.06
10,CO/N=C(\C(=O)N[C@@H]1C(=O)N2C(C(=O)O)=CCS[C@H]12)c1csc(N)n1 [Ceftizoxime],-0.85
11,CN(C)[C@@H]1C(=O)C(C(N)=O)=C(O)[C@@]2(O)C(=O)C3=C(O)c4c(O)ccc(Cl)c4[C@@H](O)[C@H]3C[C@@H]12 [Demeclocycline HCl],0.01
12,Nc1c(Br)cc(Br)cc1CN[C@H]1CC[C@H](O)CC1 [Ambroxol HCl],-0.86
13,CCOC(=O)c1ccc(N)cc1 [Benzocaine],-1.2
14,O=C1c2c(O)ccc(O)c2C(=O)c2c(NCCNCCO)ccc(NCCNCCO)c21 [Mitoxantrone 2HCl],20.9
15,c1ccc2[nH]c(-c3cscn3)nc2c1 [Thiabendazole],-0.01
16,C[C@@H](O)[C@H]1C(=O)N2C(C(=O)[O-])=C(SC3Cn4cnc[n+]4C3)[C@H](C)[C@H]12 (some centres not stated) [Biapenem],-0.48
